# Test results reported in PubChem BioAssay (NCATS).
# A number with no mark means an inactive call. Active and inactive are the calls of the source. The call rests on the fitted dose curve; in most records, active means well fitted curve in the direction sought with a large enough effect; inconclusive means small, poorly fitted or top-dose-only effect, or effect the other way, or another doubt; inactive means no such curve, though single readings can be large or run the other way.
# Experiment: qHTS of Nrf2 Activators: LOPAC Validation (AID 624149); further: 0% is about no effect
# Details: Nrf2/ARE reporter cell assay; series mostly up to 46.1 µM; activation: at the top concentration
# From the text: Many diseases have some form of oxidative stress injury and ties to inflammation, causing a host of problems for the patient. The antioxidant response element (ARE) plays an important role in alleviating the harmful effects of oxidative stress. The antioxidant response element (ARE) is a transcriptional regulatory element involved in the activation of genes coding for a number of antioxidant proteins and detoxifying enzymes. These enzymes work in concert to protect tissues from oxidative insults and chemical toxicities in human hepatocytes and immune cells. The protective effects of ARE activation are primarily triggered through Nrf2 (NF-E2-related factor) binding to and activating AREs. It is known that Nrf2 controls the production of over 250 antioxidant and detoxification proteins (Hu et al., 2006), thereby protecting tissues by increasing cellular antioxidant content and suppressing inflammatory signaling pathways. The transcription factor Nrf2 is a central link between oxidative chemicals, such as phenolic antioxidants and electrophilic compounds, and the activation of ARE. Nrf2 levels are constitutively low as a consequence of its interaction with Keap1, which targets its degradation (Zipper and Mulcahy, 2002). Electrophiles react with key cysteine residues in Keap1, releasing Nrf2 and allowing its translocation to the nucleus. Once within the nucleus, Nrf2 complexes with coactivators such as p300, and binds to the AREs to induce gene transcription of cytoprotective enzymes, resulting in the prevention of toxicity. Activation of Nrf2 protects tissues by increasing cellular antioxidant content and suppressing inflammatory signaling pathways. Identifying novel and potent Nrf2 activators by using the AREc32 cell line to detect ARE activation by small molecules will lead to the identification and development of probes to study protective pathways in multiple tissues. These specific probes are essential to study the ARE pathway, and eventually to determine whether this pathway does activate genes that could protect against a host of diseases, including cardiovascular diseases, obesity, diabetes, Alzheimer's, and Parkinson's disease.
# This project's aim is to identify novel and potent Nrf2 activators by using the AREc32 cell line to detect ARE activation by small molecules, which will lead to the identification and development of probes to study the ARE pathway.
# NIH Chemical Genomics Center [NCGC]
# NIH Molecular Libraries Probe Centers Network [MLPCN]
# Assay Submitter (PI): Curtis Klaassen, University of Kansas Medical Center
# 5 uL of 1000 cells/well of AREc32_Fluc cells are seeded into 1536-well plate in OPTI-MEM medium with 5% FBS. The plates are incubated overnight at 37 deg C with 5% CO2. Then through pin tool transfer, 23 nL of compounds are added to each well before a 24 hr incubation at 37 deg C with 5% CO2. After the addition of 2.5 uL of Steady-Glo. the plates are kept at RT for 30 min, before they are read on the ViewLux
Structure (SMILES),activation [%],outcome
C[C@]12C[C@H](O)[C@H]3[C@@H](CCC4=CC(=O)CC[C@@]43C)[C@@H]1CC[C@@H]2C(=O)CO,-2.35,
CN(C)CCC=C1c2ccccc2CCc2ccccc21,-1.91,
CNC(=O)Oc1ccc2c(c1)[C@]1(C)CCN(C)[C@@H]1N2C,-1.69,
N=c1c[n+](N2CCOCC2)[n-]o1,-1.87,
CC(CN(C)C)CN1c2ccccc2CCc2ccccc21 (stereo not given),-2.01,
Nc1cc(=O)[nH]c(N)n1,1.05,
C[C@](N)(Cc1ccc(O)cc1)C(=O)O,-0.0647,
CC(C(O)c1ccc(O)cc1)N1CCC(Cc2ccccc2)CC1 (stereo not given),2.3,
CC1=C(/C=C/C(C)=C/C=C/C(C)=C/C(=O)O)C(C)(C)CCC1,-1.78,
OCCN1CCN(CCCN2c3ccccc3Sc3ccc(Cl)cc32)CC1,6.63,
C[C@]12CC[C@@H]3c4ccc(O)cc4CC[C@H]3[C@@H]1CCC2=O,-1.55,
CC1=C(CC(=O)O)c2cc(F)ccc2/C1=C\c1ccc(S(C)(=O)=O)cc1,0.927,
CC(CN1c2ccccc2Sc2ccccc21)N(C)C (stereo not given),1.31,
O=C1N=C(O)CN1/N=C/c1ccc(-c2ccc([N+](=O)[O-])cc2)o1,-2.25,
Cc1cc(N)c2ccccc2[n+]1CCCCCCCCCC[n+]1c(C)cc(N)c2ccccc21,-1.25,
CCCn1cnc2c1c(=O)n(CCCCC(C)=O)c(=O)n2C,-2.23,
Nc1ncnc2c1ncn2[C@@H]1O[C@H](CO)[C@@H](O)[C@H]1O,-1.94,
CN(C)CCOC(C)(c1ccccc1)c1ccccn1 (stereo not given),-1.94,
CNCCCC1c2ccccc2C=Cc2ccccc21,5.73,
OCc1cc(C(O)CNCCCCCCOCCCCc2ccccc2)ccc1O (stereo not given),-1.28,

Structure (SMILES),activation [%],outcome
CCN(CC)CCCC(C)Nc1c2ccc(Cl)cc2nc2ccc(OC)cc12 (stereo not given),15.7,
CSc1ccc2c(c1)N(CCC1CCCCN1C)c1ccccc1S2 (stereo not given),7.58,
NC1CCN(c2cccc(Cl)n2)CC1,1.18,
CSc1ccc2c(c1)C(N1CCN(C)CC1)Cc1ccccc1S2 (stereo not given),6.88,
CC(C)C(=O)c1c(C(C)C)nn2ccccc12,-2.06,
CCN(CC)CCOC(=O)C1(C2CCCCC2)CCCCC1,-2.18,
CC(=O)OCC(=O)[C@@]1(O)CC[C@H]2[C@@H]3CCC4=CC(=O)CC[C@]4(C)[C@H]3C(=O)C[C@@]21C,-2.31,
CC(C)(C(=O)O)c1ccc(C(O)CCCN2CCC(C(O)(c3ccccc3)c3ccccc3)CC2)cc1 (stereo not given),-1.2,
NC(=O)c1ncn([C@@H]2O[C@H](CO)[C@@H](O)[C@H]2O)n1,-1.63,
NC(N)=NCCC[C@H](N)C(=O)O,-2.1,
COC(=O)C1=C(C)NC(C)=C(C(=O)OC)C1c1ccccc1[N+](=O)[O-],-0.149,
CCN(CC)C(C)CN1c2ccccc2Sc2ccccc21 (stereo not given),-1.74,
CCCCCCCCCCCCCCCC(=O)NCCO,-2.21,
CCN(CC)CCNC(=O)c1cc(Cl)c(N)cc1OC,-2.01,
CNCCC(Oc1ccc(C(F)(F)F)cc1)c1ccccc1 (stereo not given),5.8,
C=Cc1c(C)c2cc3[nH]c(cc4nc(cc5nc(cc1[nH]2)C(C)=C5CCC(=O)O)C(CCC(=O)O)=C4C)c(C)c3C=C,-1.19,
CN(C)CC[C@@H](c1ccc(Cl)cc1)c1ccccn1,-1.97,
CC(C)(C)[C@]1(O)CCN2C[C@H]3c4ccccc4CCc4cccc(c43)[C@@H]2C1,,inactive
CC[C@H]1CN2CCc3cc(OC)c(OC)cc3[C@@H]2C[C@@H]1C[C@H]1NCCc2cc(OC)c(OC)cc21,0.624,
COc1ccc(Cl)cc1C(=O)NCCc1ccc(S(=O)(=O)NC(=O)NC2CCCCC2)cc1,0.523,
